In all, about 2,300 compounds went through this assay and about 160 (7%) were called active. These entries were drawn from the full list. Measured potencies and affinities stand elsewhere. Unmarked numbers belong to inactive results. How the calls were made is not given here.
Assay: Vero cell cytotoxicity, dose response, cytotoxicity control for Vif-APOBEC3G degradation inhibitor project, Vero cells (AID 1117358)
Conditions: CellTiter-Glo ATP luminescence, 72 h; series mostly up to 40 µM; viability: at the top concentration

SMILES | viability [%]
Cc1cccc(CCNC(=O)CCc2nc(-c3ccccc3F)no2)c1 | 95.3
O=C(N/N=C/C=C\c1ccco1)c1cccnc1 | 97.5
Cc1cc(C)nc(N(C#N)CN2C(=O)c3ccccc3S2(=O)=O)n1 | 105
COC(=O)CSc1nnc(CNC(=O)c2cccs2)n1-c1cc(OC)ccc1OC | 94.3
COc1ccc(OC)c(-c2cc(C(=O)NCc3cccs3)no2)c1 | 103
c1ccc2c(c1)ccc1nnc(SCc3ccc4c(c3)OCO4)n12 | 94.7
CCOC(=O)NC1(NC2CCCCC2)Oc2ccccc2O1 | 106
CC(C)(C)NC(=O)C1N(c2cccnc2)C(=O)C2C(C(=O)Nc3ccccc3F)C3(C)C=CC21O3 (stereo not drawn) | 99.9
O=S(=O)(c1ccc(Cl)s1)N1CCN(Cc2ccccc2)CC1 | 93.6
O=C(CN1CCN(S(=O)(=O)c2ccc(Cl)cc2)CC1)Nc1ccc2c(c1)OCCO2 | 87.7
CCC(C)(C)C1CCc2c(sc(NC(=O)c3ccoc3C)c2C(N)=O)C1 (stereo not drawn) | 93.7
O=C(CSc1nnc(-c2cccnc2)n1Cc1ccco1)c1ccc(Br)cc1 | 99.4
Cc1c(C(=O)Nc2ccc(Cl)cc2)c2ccccn2c1CCc1ccncc1 | 105
O=C(O)CCC(=O)NNC(=O)CCC(=O)NCc1ccccc1 | 112
C/C(=C/C(=O)NCc1ccccc1)C(=O)O | 97.7
Cc1cc(F)ccc1S(=O)(=O)Nc1ccccc1C(=O)Nc1ccc2[nH]c(=O)[nH]c2c1 | 94.2
COC(=O)c1ccccc1NC(=O)C1CCCC1 | 95.7
Cc1ccc(Cc2cnc(NC(=O)/C(C#N)=C/c3ccc(-c4ccc([N+](=O)[O-])cc4)o3)s2)cc1 | 99.2
COc1ccc(NC(=O)/C(C#N)=C\c2cc(C)n(-c3ccc(Oc4ccc([N+](=O)[O-])cn4)cc3)c2C)cc1 | 101
O=C(NCc1ccc(F)cc1)c1c(O)c2cccc3c2n(c1=O)CCC3 | 90.8
CCSC1=C(C#N)C(c2cccs2)C(C(=O)OC)=C(C)N1 (stereo not drawn) | 96
CCn1c(=O)c(C(=O)NCc2ccccn2)c(O)c2ccccc21 | 97.1
CCOC(=O)c1c(O)c2ccccc2n(-c2ccccc2)c1=O | 92.8

SMILES | viability [%]
Cc1ccc2cc3c(NC(=O)c4cccnc4)nn(C)c3nc2c1 | 94
CN(C)C(CNC(=O)c1cccnc1Sc1ccccc1)c1ccco1 (stereo not drawn) | 96.5
O=C(c1cnn2c(C(F)F)cc(C3CC3)nc12)N1CCc2ccccc2C1 | 94.5
O=C(NC1CCCC1)c1ccc(CNc2c(N3CCOCC3)c(=O)c2=O)cc1 | 101
CN(C)[C@H]1N(C(=O)c2ccc(Br)cc2)N=C2c3ccccc3S(=O)(=O)N21 | 94.4
Cc1cc(C(=O)CN2C(=O)c3ccccc3S2(=O)=O)c(C)n1CC1CCCO1 (stereo not drawn) | 106
Cc1c(NS(=O)(=O)c2cccc(C(=O)NCc3ccncc3)c2)c(=O)n(-c2ccccc2)n1C | 98.7
O=C(CCCc1ccccc1)N1CCN(c2ccc([N+](=O)[O-])cc2)CC1 | 95.2
Cc1ccc(-c2nc3s/c(=C\c4ccco4)c(=O)n3n2)cc1 | 98.8
O=C(NCC1CCCO1)c1cc(-c2ccco2)nc2ccccc12 (stereo not drawn) | 101
CCCC(=O)Nc1cccc(-c2nc3ccccc3o2)c1 | 93.2
CCn1c(SCC(=O)n2nc(C)cc2C)nnc1-c1ccc2c(c1)OCO2 | 95.5
Cc1c(/C=N\NC(=O)c2csc3ccccc23)cnn1C | 107
CN(CCOCCOc1ccc2ccccc2c1)Cc1ccccc1 | 80.2
Cc1cc(NC(=O)c2cncc(Br)c2)no1 | 94.7
O=C(O)c1cc(-c2ccc(N3CCOCC3)cc2)nn1-c1ccc(F)cc1F | 98.9
CC(=O)C1=C(O)C(=O)N(Cc2ccco2)C1c1ccc(F)cc1 (stereo not drawn) | 98.9
COc1ccc(N2C(=O)C3CCCN3C2c2ccc(C)cc2)cc1 (stereo not drawn) | 97.8
Cc1[nH]c2ccccc2c1C(=O)CN1CCC(C(N)=O)(N2CCCCC2)CC1 | 95
Cc1[nH]c2ccccc2c1C(=O)Cn1c(=O)oc2ccccc21 | 94.9
Cc1nn(Cc2ccc(Cl)cc2)c(C)c1NC(=O)c1cc(-c2ccc3c(c2)OCO3)on1 | 83.2
Cc1nn(Cc2ccccc2)c(C)c1NC(=O)Cn1nc([N+](=O)[O-])c(Cl)c1C | 101
CC1(C)Oc2ccc(C(=O)NC3CCCC3)cc2N(CC(=O)NC2CCCC2)C1=O | 99.9

SMILES | viability [%]
CCOc1ccc(N(CC(=O)NC(C)(C)C)S(=O)(=O)c2c(C)noc2C)cc1 | 96.2
Cn1nnnc1SCC(=O)NCc1ccco1 | 102
CN(C)S(=O)(=O)N1CCC(CCCC2CCN(S(=O)(=O)N(C)C)CC2)CC1 | 108
Cc1ccc(NC(=O)COc2ccccc2C(=O)Nc2ccccc2)cc1Cl | 85.8
O=C(C/C=N/OCc1c(Cl)cccc1Cl)c1ccc(Cl)cc1 | 93.4
Cc1cc(C)cc(NCc2cc3c(cc2[N+](=O)[O-])OCO3)c1 | 85.9
O=C(Oc1ccccc1)c1cccc2cccnc12 | 82.5
CC(C)c1ccc(NC(=O)C(c2ccccc2)N2CCC3(CC2)OCCO3)cc1 (stereo not drawn) | 104
Oc1cccc(/C=N/c2c(-c3ccco3)nc3ccccn23)c1 | 95.3
CCC(c1nnnn1C(C)(C)CC)N(CCCO)Cc1cc2cc(C)cc(C)c2[nH]c1=O (stereo not drawn) | 94.8
Cc1cccc(-n2c(Cc3cc(=O)[nH]c(=O)[nH]3)nnc2SCC(=O)NCC2CCCO2)c1 (stereo not drawn) | 94.2
CC(NC(=O)c1cccs1)C(c1cccs1)N1CCN(Cc2ccccc2)CC1 (stereo not drawn) | 103
CCOC(=O)c1c(NC(=O)c2cc(CC(C)C)on2)sc(C(C)=O)c1C | 100
N#CC1=C(Nc2ccccc2)SC=C(c2ccc(Br)cc2)N=C1N1CCOCC1 | 91.6
Cc1nc2ccc(S(=O)(=O)N(C)CC(=O)N3CCc4ccccc43)cc2s1 | 100
COc1cccc(-c2nnc(SCC(=O)N3CCOCC3)o2)c1 | 102
CCOc1ccc(Cl)cc1S(=O)(=O)N1CCN(c2ccc(F)cc2)CC1 | 87.1
CCOc1ccc(C2=[N+]([O-])C(C)(C)N(O)C2(C)C)cc1 | 93.6
O=C(Oc1cccnc1)c1ccc(Cl)cc1 | 94.4
CC1=CC(C)(C)Nc2ccc(OC(=O)CN3C(=O)c4cccc5cccc(c45)C3=O)cc21 | 96.7
Cc1ccc(-c2ccc(CCC(=O)O)n2NC(N)=S)cc1 | 93.1
Cc1cc(-c2[nH]nc3c2C(c2cccc(O)c2)C(C#N)=C(N)O3)c(C)s1 (stereo not drawn) | 96.6

— PubChem BioAssay AID1117358 (Southern Research Institute, 2015)
